Source: PubChem BioAssay (NCATS)
Records with an inconclusive call do not appear. Unmarked numbers belong to inactive results. The source made the active and inactive calls. The call rests on the fitted dose curve; in most records, active means well fitted activation curve with a large enough effect; inconclusive means small, poorly fitted or top-dose-only effect; inactive means no such curve, though single readings can be large or run the other way.

biological target: Cellular tumor antigen p53 (Homo sapiens) (UniProt P04637); assay: Primary qHTS for small molecule compounds that upregulate eGFP-tagged delta133p53alpha (in N-terminal) cells. (AID 2060322); settings: NCI-H358 eGFP-delta133p53alpha fluorescence, 24 h; activation: stronger effect = higher value; further: nearly all actives have a fitted effect of over 75% in size;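 on activation: cells pre-induced with doxycycline then dosed without doxycycline; series mostly up to about 56 µM; 0% = DMSO vehicle and 100% = reference activator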
Procedure, shortened: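 NCI-H358 cells pre-induced 24 h with 10 ng/ml doxycycline for eGFP-delta133p53alpha, plated dox-free and exposed 24 h at 37C to titrated compounds. Fixed, Hoechst-stained; gated GFP peak intensity by laser scanning cytometry, normalized to DMSO (0%) and 57.5 uM 5-azacytidine (100%).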
Potency means the concentration at half of the fitted maximal effect.

Sequence of Cellular tumor antigen p53 (Homo sapiens) (P04637 whole entry, looked up): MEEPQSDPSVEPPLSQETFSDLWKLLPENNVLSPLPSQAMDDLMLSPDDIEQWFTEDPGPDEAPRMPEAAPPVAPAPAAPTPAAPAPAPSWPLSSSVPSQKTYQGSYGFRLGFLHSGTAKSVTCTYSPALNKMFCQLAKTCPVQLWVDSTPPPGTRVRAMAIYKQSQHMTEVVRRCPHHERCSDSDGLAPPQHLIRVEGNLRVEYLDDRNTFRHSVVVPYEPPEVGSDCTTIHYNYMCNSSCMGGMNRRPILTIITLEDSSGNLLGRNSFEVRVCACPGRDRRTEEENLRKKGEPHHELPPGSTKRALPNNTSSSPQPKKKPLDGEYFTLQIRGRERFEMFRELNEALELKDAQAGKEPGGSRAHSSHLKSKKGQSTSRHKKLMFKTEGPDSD

| Structure (SMILES) | activation | Potency |
| --- | --- | --- |
| Cc1cc(O)cc2c1O[C@](C)(CCC[C@H](C)CCC[C@H](C)CCCC(C)C)CC2 | -16.4% | – |
| O=C(/C=C/c1ccc(O)cc1)OCC1OC(O)C(OC2OC(CO)C(O)C(O)C2O)C(O)C1O (configuration not stated) | -13% | – |
| CC1=CCC[C@@H]2[C@](CCc3ccoc3)(C(=O)O)[C@H](C)CC[C@@]12C | -28.2% | – |
| Cc1ccc2c(Nc3ccc(Cl)cc3)nccc2c1Nc1ncccc1-c1ncnc2nc[nH]c12 | – | 9.53 µM (active) |
| COc1c(/C=C/C(C)(C)O)ccc2c1C(=O)OCc1cc(C)cc(O)c1O2 | -12.5% | – |
| CC(C)(O)C(=O)N1CCN(c2ccc(C(F)(F)F)c(C3=C(c4c[nH]c5ccccc45)C(=O)NC3=O)c2)CC1 | – | 26.9 µM (active) |
| CC(O)/C=C/C1(O)C(C)C(O)C(O[C@@H]2O[C@H](CO)[C@@H](O)[C@H](O)[C@H]2O)CC1(C)C (some centres not stated) | -14.3% | – |
| CC(C)=CCC[C@](C)(O[C@@H]1O[C@H](CO[C@@H]2O[C@@H](CO)[C@H](O)[C@H]2O[C@@H]2OC[C@@H](O)[C@H](O)[C@H]2O)[C@@H](O)[C@H](O)[C@H]1O)[C@H]1CC[C@]2(C)[C@@H]1[C@H](O)CC1[C@@]3(C)CC[C@H](O[C@@H]4O[C@H](CO)[C@@H](O)[C@H](O)[C@H]4O[C@@H]4O[C@H](CO)[C@@H](O)[C@H](O)[C@H]4O)C(C)(C)C3CC[C@]12C (some centres not stated) | -6.87% | – |
| O=C(Nc1ccccc1C(=O)Nc1ccc(CCO)cc1)c1ccc([N+](=O)[O-])cc1 | -29.5% | – |
| COc1cc(O)c2c(c1)C1=CC(O)C(O)CC1(C)OC2=O (configuration not stated) | 2.29% | – |
| CC(C)(O)/C=C/CC(C)(O)C1C(O)CC2(C)C3CCC4C(C)(C)C(=O)CCC4(C)C3CCC12C (configuration not stated) | 2.29% | – |
| CC(C)c1cc(-c2ccc(F)c3ccccc23)nc(N)n1 | -13.4% | – |
| CC(C)c1noc(C2CCN(c3ncnc(Nc4ccc(S(C)(=O)=O)cc4F)c3[N+](=O)[O-])CC2)n1 | 21% | – |
| CC(C(O)/C=C/C(C)(C)O)C1CCC2(C)C3C(=O)C=C4C(CCC(O)C4(C)C)C3(C)CCC12C (configuration not stated) | -22.3% | – |
| CC/C=C/CC1=C(CCCCCCCC(=O)O)CCC1=O | -17.9% | – |
| COc1ccc(S(=O)(=O)N2CCC[C@H]2C(=O)Nc2cc(C)cc(C)c2)cc1 | -17.2% | – |
| CC1OC(OC2C(C)OC(OC3C(O)C(CO)OC(O[C@H]4CC[C@@]5(C)C(CC[C@]6(C)C5CC=C5C7[C@@H](C)[C@H](C)CC[C@]7(C(=O)O)CC[C@]56C(=O)O)C4(C)C)C3O)C(O)C2O)C(O)C(O)C1O (some centres not stated) | 3.82% | – |
| CC(=O)O[C@@H]1[C@@H](O)[C@H](O[C@H]2CC[C@]34C[C@]35CC[C@]3(C)[C@@H]([C@@]6(C)CC[C@@H](C(C)(C)O)O6)[C@@H](O)C[C@@]3(C)[C@@H]5C[C@H](O[C@@H]3O[C@H](CO)[C@@H](O)[C@H](O)[C@H]3O)[C@H]4C2(C)C)OC[C@H]1O | 15% | – |
| CC(C)=C1C[C@@]2(C)C(=CC1=O)CC[C@@H](OC(=O)/C(C)=C/CO)[C@@H]2C | 5.34% | – |
| CCC(C)C(=O)OC[C@H]1O[C@H](O[C@H]2O[C@H](CO)[C@@H](O)[C@H](O)[C@H]2O)[C@H](O)[C@@H](O)[C@@H]1O (some centres not stated) | 1.53% | – |
| COc1cc(C(C)=O)ccc1O[C@@H]1O[C@H](CO)[C@@H](O)[C@H](O)[C@H]1O | -7.63% | – |
| COC(=O)C1=CO[C@@H](O)C2C(CO)=CCC12 (some centres not stated) | 23% | – |
| Cc1noc(-c2ccc(-c3ccc(CC(=O)O)cc3)cc2)c1NC(=O)O[C@H](C)c1ccccc1 | -1.79% | – |
| CC(=O)O[C@@H]1[C@@H](OC(C)=O)[C@H](C)O[C@@H](O[C@H]2[C@@H]3C=CO[C@@H](O[C@@H]4O[C@H](CO)[C@@H](O)[C@H](O)[C@H]4O)[C@@H]3[C@@]3(CO)O[C@@H]23)[C@@H]1OC(=O)/C=C/c1ccccc1 | -1.53% | – |
| CC12CCC(C(OC3OC(COC4OCC(O)(CO)C4O)C(O)C(O)C3O)C1)C(C)(C)O2 (configuration not stated) | -13.4% | – |
| COc1ccc(C(=O)Nc2ncc(-c3ccc(C(=O)O)cc3)s2)cc1 | – | 10.7 µM (active) |
| C=C(C(=O)O)[C@@H]1CC=C(CCC(C)=O)[C@@H](C)CC1 | 8.93% | – |
